This is one part of a sample in which hits are shown more often than they occur.
CHX counter-1 – counter-screen hit for Shiga toxin inhibitors, cycloheximide; AID 2314; max response, %; cell reporter, cycloheximide protein synthesis inhibition counterscreen; 300,000 compounds, 12% hits; in the data active = max response mostly above about 13%, no sharp cut-off; inactive = mostly below about 14%; note: read at 38.3 µM for the half of the compounds with a filed dose; 0% is about no effect
Shiga inhibitor – Shiga toxin inhibition; 290,000 compounds, 9.2% hits; Vero cells, Shiga toxin protein synthesis inhibition reporter; inhibition, % at 38.7 µM; AID 2315; in the data active = inhibition mostly above about 28%, no sharp cut-off; inactive = mostly below about 43%; note: 0% is about no effect
FBPA Giardia inh – blocks Giardia fructose-bisphosphate aldolase activity; purified Giardia FBPA; Potency, µM (highest dose often 59.6 µM), for inactives: at the top dose activity, negative = inhibition, hits mostly inhibitors; 290,000 compounds, 0.71% hits; AID 2451; note: potency is the fitted concentration of half-maximal effect; % is set by controls: 0 for no effect and ±100 for the full control effect; nearly all actives have a fitted effect of over 55% in size
Target sequence (A8B2U2 whole entry, looked up): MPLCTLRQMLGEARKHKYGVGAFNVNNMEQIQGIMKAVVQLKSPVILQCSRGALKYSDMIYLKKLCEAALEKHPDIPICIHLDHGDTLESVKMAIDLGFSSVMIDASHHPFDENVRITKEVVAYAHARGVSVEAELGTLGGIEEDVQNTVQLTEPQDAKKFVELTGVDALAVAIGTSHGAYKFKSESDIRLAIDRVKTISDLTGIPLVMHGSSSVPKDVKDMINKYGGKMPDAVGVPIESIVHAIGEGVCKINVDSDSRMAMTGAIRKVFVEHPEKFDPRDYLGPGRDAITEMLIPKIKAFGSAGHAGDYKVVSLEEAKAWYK
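40 nM FBPA preincubated 10 min at RT with compound (up to 57.5 uM final), then substrate plus GAPDH/TPI/NAD/arsenate coupling and diaphorase/resazurin added. Fluorescence read after 20 min at RT, 525/598 nm.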
RE007 growth inh – less growth of the S. pombe RE007 Vpr strain; S. pombe RE007 Vpr strain, BacTiter-Glo ATP luminescence, 24 h; Potency, µM (series often up to 92.2 µM), inactives show at the highest dose activity change, negative = less growth, hits mostly inhibitors; 360,000 compounds, 0.21% hits; active = well fitted falling curve with a large enough effect; inconclusive = small, poorly fitted or top-dose-only effect; inactive = no such curve, though single readings can be large or run the other way; note: potency is the fitted concentration of half-maximal effect; % is set by controls: 0 for no effect and ±100 for the full control effect; nearly all actives have a fitted effect of over 50% in size
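Fission yeast RE007 carrying one integrated HIV-1 vpr copy, seeded at OD 0.01 in PMG+AL medium with 23 nL pinned compound. Grown 24 h at 30 degrees; viability read by BacTiter-Glo luminescence after 5 min.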
LmPK inh – LmPK (Leishmania mexicana) enzyme inhibition | purified LmPK, Kinase-Glo ATP luminescence, 1 h | 290,000 compounds, 0.37% hits | AID 1721 | Q27686 | Potency, µM (doses to about 57.5 µM), without a hit: top-dose activity change, negative = inhibition, most hits filed as inhibitors; note: potency is the fitted concentration of half-maximal effect; % is set by controls: 0 for no effect and ±100 for the full control effect
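Pyruvate kinase activity monitored as ATP production (luciferase luminescence). Conditions: 0.1 nM enzyme, 0.5 mM PEP, 0.1 mM ADP, 1 h, RT; normalized against uninhibited and no-enzyme wells.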
Tb PYK inh – inhibitors of Trypanosoma brucei pyruvate kinase; Q57TT1; TbPYK enzyme, Kinase-Glo Plus ATP luminescence, 45 min; Potency, µM (titrated, usually from 76.8 µM), for the others: top-dose activity, negative = inhibition, hits mostly inhibitors; 410,000 compounds, 0.12% hits; note: potency is the fitted concentration of half-maximal effect; % is set by controls: 0 for no effect and ±100 for the full control effect; nearly all actives have a fitted effect of over 50% in size
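In this concentration-response screen, enzyme-free wells defined baseline while DMSO plates tracked drift. Each reaction combined TbPYK, substrate, compound and 130 uM ADP for 45 min at room temperature. Kinase-Glo Plus luminescence gave the signal.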
CHX counter-2 – counter-screen for Shiga toxin inhibitors: cycloheximide protein synthesis block | shares compounds with Shiga inhibitor | Cycloheximide counterscreen, protein synthesis reporter, Shiga toxin assay | Potency, µM (highest dose often 38.3 µM), for inactives: at the top dose activity (activation), hits mostly activators | 510 compounds, 3% hits; calls by dose curve; note: potency is the fitted concentration of half-maximal effect; 0% is about no effect
* hit, by the source's call; ? = inconclusive; . = no result shown; [ ] = another dose, or the depositor's remark. Unless noted, calls come from the whole dose curve; as a rule, active = well fitted curve in the direction sought with a large enough effect; inconclusive = small, poorly fitted or top-dose-only effect, or another doubt; inactive = no such curve, though single readings can be large; an effect the other way counts as inactive or inconclusive.

SMILES | CHX counter-1 | Shiga inhibitor | FBPA Giardia inh | RE007 growth inh | LmPK inh | Tb PYK inh | CHX counter-2
Fc1cccc(-c2nc(-c3ccncc3)no2)c1 | . | . | . | . | . | -7.2% | .
Cc1cc2ccccn2c1C(=O)c1cccc([N+](=O)[O-])c1 | -1.8 | 13.5 | -12.4% | 3.7% | -2.1% | 0.5% | .
O=[N+]([O-])c1ccc(CN2CCCCCC2)cc1 | -1.0 | -4.1 | ? | -9.6% | 2.9% | 2.9% | .
COc1cccc(Nc2nc(NCCO)c3ccccc3n2)c1 | 9.7 | 50.2* | -18.0% | 0.0% | 0.8% | -9.1% | 1.4%
O=C(OCc1ccccc1)c1ccccc1O | . | . | . | -4.5% | . | 0.9% | .
COC(=O)N/N=C/c1ccc([N+](=O)[O-])s1 | 7.5 | 27.5 | -6.4% | . | 0.0% | -28.7% | .
CCOC(=O)C1(CCCc2ccccc2)CCN(C(=O)CCn2cncn2)CC1 | 7.8 | 39.3* | -1.5% | 6.4% | -4.9% | -6.1% | 2.6%
O=C(Nc1ccccc1)c1ccc[nH]1 | -1.6 | 39.6* | 1.8% | -7.3% | -8.4% | -15.2% | 3.8%
Cc1nc(N2CCN(C(=O)c3ccco3)CC2)nc2c1C(=O)CCC2 | 14.8 | 36.1* | . | 16.2% | -14.3% | 0.8% | ?
O=C(COC(=O)c1ccc(-c2cnc3ccccc3n2)cc1)c1ccccc1 | 10.9 | 9.6 | 5.4% | -4.1% | 6.0% | 2.7% | .
COc1ccccc1-n1cnnc1SCC(=O)Nc1ccccc1 | 0.7 | 62.0* | 4.0% | -18.1% | 1.0% | 2.7% | 6.3%
COc1ccccc1CNc1nc2ccccc2n1CCN1CCCCC1 | 10.3 | 66.2* | 1.4% | -9.4% | 5.1% | -4.9% | -4.3%
CCCSc1nnc(N)s1 | -3.6 | -7.8 | -2.1% | 1.4% | -2.3% | -1.1% | .
Cc1nnc(N2C(=O)C(=O)/C(=C(/O)c3ccc4c(c3)OCCO4)C2c2ccc([N+](=O)[O-])cc2)s1 (configuration not stated) | 7.6 | 43.6* | . | . | -12.1% | . | -0.7%
O=C(Nc1ccccc1)c1ccccc1O | 17.8 | 59.1* | 0.9% | -29.8% | -2.0% | -8.2% | 22.5µM*
Cc1ccsc1C(=O)OCC(=O)NCCNC(=O)COC(=O)c1sccc1C | . | . | . | 0.1% | . | 1.8% | .
CCOc1ccc(NC(=O)C2CCCN(S(=O)(=O)c3ccc(Br)s3)C2)cc1 (configuration not stated) | . | . | . | . | . | 3.1% | .
C[C@@H](c1ccccc1)N1C[C@@H](COCc2ccccc2)Oc2cc(N3CC[C@@H](N(C)C)C3)ccc2S1(=O)=O | . | . | . | -13.9% | . | 3.6% | .
COCCNc1nc(C)nc2c1nc(-c1ccccc1)n2CCN(C)C | . | . | 2.3% | . | . | . | .
Cc1sc(NC(=O)C2CCCC2)c(C#N)c1C | 1.3 | 18.9* | -19.0% | -13.7% | 1.9% | -23.6% | 0.7%
O=C(COCc1cc(-c2ccc3c(c2)OCO3)on1)N1CCN(c2ccccc2)CC1 | 7.1 | 40.2* | . | -20.2% | -4.1% | -1.2% | 0.5%
CN1CC(c2ccccn2)C2(SC(=S)N(Cc3ccccc3)C2=O)C12C(=O)Nc1ccccc12 (configuration not stated) | 0.9 | 70.8* | -21.4% | 13.6% | 2.8% | -17.8% | -5.5%
O=c1c2cc(N3CCOCC3)ccc2[nH]c(=S)n1Cc1cccc(Cl)c1 | -3.6 | -11.2 | -1.2% | 16.4% | -1.0% | -9.7% | .
COC(=O)c1cc(NC(=O)c2ccc(Cn3cc(Cl)cn3)o2)cc(C(=O)OC)c1 | -5.9 | -7.8 | -0.7% | 9.3% | 3.1% | -0.4% | .
CN1CC[C@@]2(CCCN(C(=O)c3cccn3C)C2)C1 | . | . | -8.2% | . | . | -5.6% | .

Source: PubChem
